ULK1 inh: blocks human autophagy kinase ULK1; O75385; AID 1259251; AlphaScreen Atg13 phosphorylation by ULK1, luminescence; inhibition, % at 5.96 µM; 1.9% of 30,000 active; in the data active means inhibition above about 43%;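 further: 0% = median of compound wells and 100% = no enzyme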
ASK1 inh: inhibitors of human ASK1 kinase; Q99683; AlphaScreen MKK6 phosphorylation by ASK1, luminescence; inhibition, % at 7.44 µM; 0.99% of 22,000 active; in the data active means inhibition above about 35%;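 further: 0% = median of compound wells and 100% = no enzyme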
Target sequence (Q99683 whole entry, looked up): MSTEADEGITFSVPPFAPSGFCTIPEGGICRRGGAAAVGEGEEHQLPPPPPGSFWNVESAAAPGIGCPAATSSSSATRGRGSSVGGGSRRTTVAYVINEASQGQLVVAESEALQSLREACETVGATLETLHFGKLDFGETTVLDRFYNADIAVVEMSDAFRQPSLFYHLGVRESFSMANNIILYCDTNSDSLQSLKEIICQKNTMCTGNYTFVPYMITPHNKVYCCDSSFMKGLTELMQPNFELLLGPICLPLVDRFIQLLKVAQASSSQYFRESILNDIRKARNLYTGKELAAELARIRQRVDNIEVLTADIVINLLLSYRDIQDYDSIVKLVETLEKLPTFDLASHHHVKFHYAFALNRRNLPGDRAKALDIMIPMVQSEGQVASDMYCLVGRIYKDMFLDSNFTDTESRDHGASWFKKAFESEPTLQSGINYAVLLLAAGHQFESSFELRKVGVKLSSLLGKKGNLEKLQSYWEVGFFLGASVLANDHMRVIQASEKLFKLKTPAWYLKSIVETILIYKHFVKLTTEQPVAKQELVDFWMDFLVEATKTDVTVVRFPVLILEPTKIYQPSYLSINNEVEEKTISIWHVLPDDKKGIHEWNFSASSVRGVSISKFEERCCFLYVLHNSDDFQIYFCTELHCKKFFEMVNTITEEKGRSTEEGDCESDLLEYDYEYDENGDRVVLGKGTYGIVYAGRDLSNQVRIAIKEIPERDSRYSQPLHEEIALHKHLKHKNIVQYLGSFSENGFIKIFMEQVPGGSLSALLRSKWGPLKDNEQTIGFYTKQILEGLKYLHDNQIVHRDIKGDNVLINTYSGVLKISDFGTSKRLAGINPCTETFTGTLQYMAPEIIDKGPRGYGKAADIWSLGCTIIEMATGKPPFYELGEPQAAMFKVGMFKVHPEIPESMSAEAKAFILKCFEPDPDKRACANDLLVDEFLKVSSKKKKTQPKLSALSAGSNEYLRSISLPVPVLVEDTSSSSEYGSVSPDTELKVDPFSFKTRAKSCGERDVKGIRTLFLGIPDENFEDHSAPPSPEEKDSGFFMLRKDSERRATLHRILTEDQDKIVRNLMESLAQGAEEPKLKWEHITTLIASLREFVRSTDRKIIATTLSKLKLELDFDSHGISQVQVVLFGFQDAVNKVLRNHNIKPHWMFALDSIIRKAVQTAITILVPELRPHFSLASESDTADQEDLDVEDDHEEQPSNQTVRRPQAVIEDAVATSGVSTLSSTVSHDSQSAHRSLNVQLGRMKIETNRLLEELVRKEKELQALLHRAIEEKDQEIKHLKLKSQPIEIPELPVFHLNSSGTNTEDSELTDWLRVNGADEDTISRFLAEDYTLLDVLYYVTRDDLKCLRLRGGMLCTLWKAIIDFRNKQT
AlphaScreen intf: counter-screen for ASK1 inhibitors: AlphaScreen optical interference | shares compounds with ASK1 inh | AlphaScreen TruHits beads, signal interference counterscreen | IC50, µM | 20% of 220 active | AID 1159604;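 active means IC50 of 10 µM or lower in the counterscreen; inactive means IC50 above 10 µM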;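 further: loss of AlphaScreen light from TruHits beads alone with no ASK1 enzyme present; potency of signal reduction so a low IC50 flags an assay artifact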
Starred values were filed as active, the others as inactive; i = inactive; . = no result given. Only some compounds are listed: those with a hit (about 2.5% of all), similar ones and a draw of the others.

SMILES	ULK1 inh	ASK1 inh	AlphaScreen intf
CN(C)CCNC(=O)Cc1ccc(OCCc2nc3ccc(-c4ccnc(N)n4)cc3[nH]2)cc1	4	2	.
O=C1CSC(=Nc2ccc3c(c2)OCO3)N1	6	.	.
CN(C)c1cccc(Nc2nccc(NCCOc3ccccc3)n2)c1	-3	43*	i
COc1cc(Nc2nc(N3CCc4ccccc4C3)nc3c2ncn3C2CCCCC2)cc(OC)c1OC	-1	21	.
NC(=O)c1ccccc1Nc1ccnc(Nc2ccc(N3CCNCC3)cc2)c1	48*	0	.
CC(=O)Nc1ccc(NC(=O)c2ccc(-c3ccccc3)s2)cc1	17	-5	.
COc1cc2nc(Nc3ccc(N4CCOCC4)cc3)nc(NCc3ccccc3)c2cc1OC	-7	41*	i
CNC(=O)c1ccccc1Nc1cc(Nc2ccc3[nH]cc(C4=CCNCC4)c3c2)ncc1C(F)(F)F	-38	28	.
COc1cccc(CN(CCN(C)C)C(=O)Nc2nc3ccc(-c4cn[nH]c4)cc3s2)c1	3	-13	.
O=C(Cc1ccc(F)cc1)Nc1cc(Nc2ccccc2CO)c(C(F)(F)F)cn1	18	13	.
CN1CCN(C(=O)c2ccc(-c3cc(C(=O)NCCN4CCOCC4)ccn3)cc2)CC1	2	-9	.
O=C(Nc1ccccc1)Nc1cnn(-c2ccc3c(c2)C(Nc2ccc(N4CCOCC4)cc2)CCC3)c1 (stereo not given)	45*	6	.
CS(=O)(=O)Nc1ccc(-c2ccnc(Nc3ccc(C(O)(C(F)(F)F)C(F)(F)F)cc3)n2)cc1	33	-29	.
CC(=O)Nc1ccc(NC(=O)c2cccc(Nc3ccc(-n4ccnc4)cc3)n2)cc1	16	-2	.
Nc1cccc(-c2nc3ncnc(Nc4ccc(N5CCOCC5)cc4)c3[nH]2)c1	6	36*	>18
OCC1CCCN1c1nc(Nc2ccc(N3CCOCC3)cc2)c2ncn(-c3ccsc3)c2n1 (stereo not given)	11	16	.
COc1cc2nc(Nc3cc(OC)c(OC)c(OC)c3)nc(Nc3ccc(N4CCOCC4)cc3)c2cc1OC	-20	48*	7.2*
Cc1ccc(-c2ncn(-c3ccc(Nc4ncc5cccc(-c6nccs6)c5n4)cc3)n2)cn1	3	20	.
NC(C(=O)Nc1ccc(-c2cnn(-c3ccc(Cl)cc3)c2)cc1)c1ccc(Cl)cc1 (stereo not given)	-3	0	.
Cc1cnc(Nc2ccncc2)nc1NCCCN1CCCC1=O	6	-21	.
Cc1cc(Nc2ccc3c(c2)OCO3)nc(Nc2ccc(N3CCOCC3)cc2)n1	-18	73*	i
FC(F)(F)c1ccc(Cn2cnc3c(Nc4ccc(N5CCOCC5)cc4)nc(N4CCN(c5ccccn5)CC4)nc32)cc1	-11	38*	>20
O=C(NCc1cccnc1)c1cnc(NCc2ccc3c(c2)OCO3)s1	1	-15	.
CN1CCN(c2ncn(-c3ccc(Nc4ncc(F)c(-c5cccc(N6CCOCC6)c5)n4)cc3)n2)CC1	-3	15	.
Cc1cc(NC2CCN(Cc3ccccc3)CC2)nc(Nc2ccc(N3CCOCC3)cc2)n1	6	40*	i
SMILES	ULK1 inh	ASK1 inh	AlphaScreen intf
C=C1c2c(Cl)ccc(O)c2C(O)=C2C(=O)[C@]3(O)C(O)=C(C(N)=O)C(=O)[C@@H](N(C)C)[C@@H]3[C@@H](O)[C@H]12	72*	.	.
c1ccc(Nc2ccnc(NCc3cccnc3)n2)cc1	8	-2	.
O=C(Nc1ccc(F)c(F)c1N1CCC(O)CC1)c1ccc(Br)o1	9	-4	.
COc1cccc(CNC(=O)c2c(C)nc3ccc(-c4ccc5nc(C)c(C(=O)NCc6cccc(OC)c6)n5c4)cn23)c1	8	42*	.
c1cc(Nc2ccc3c(c2)OCO3)nc(Nc2ccc(N3CCOCC3)cc2)n1	-4	48*	>20
c1ccc(CN2CCC(Nc3nc(N4CCN(Cc5ccc6c(c5)OCO6)CC4)nc4c3ncn4C3CCCCC3)CC2)cc1	9	36*	8.7*
NC(=O)c1ccc(-c2cccc(C(=O)NC3CC3)c2)cc1	-16	-20	.
COc1cc(Nc2nc(N3CCN(c4ccccn4)CC3)nc3c2ncn3Cc2ccc(C(F)(F)F)cc2)cc(OC)c1OC	-16	27	.
COc1cc2nc(N3CCOCC3)nc(Nc3ccc(N4CCOCC4)cc3)c2cc1OC	-11	10	.
Fc1cc(-c2ccnc(Nc3ccc(-n4ccnn4)cc3)n2)cc(N2CCOCC2)c1	-17	7	.
COc1cc(N2CCOCC2)ccc1Nc1cc(NC(C)(C)c2ccccc2)c(C(F)(F)F)cn1	22	-13	.
O=C(O)Cc1ccc(Nc2nccc(-c3ccccc3)n2)cc1	3	16	.
CCN(CC)C(=O)C1CCCN(c2cc(C(=O)Nc3ccc(N4CCOCC4)cc3)ccn2)C1 (stereo not given)	60*	-36	.
